Results filed as inconclusive are left out. The source made the active and inactive calls. The call rests on the fitted dose curve; in most records, active means well fitted cell-killing curve with a large enough effect; inconclusive means small, poorly fitted or top-dose-only effect, or effect the other way; inactive means flat fitted curve, though single readings scatter.
Experiments:
Test in all cases: Primary qHTS to identify gynecologic anti-cancer compounds using libraries of approved drugs and bioactive compounds (AID 1345084); further: nearly all actives have a fitted effect of over 55% in size
C33A = conditions: Gynecologic cancer cell panel viability, ATPlite luminescence, 48 h; series mostly up to 57.5 µM
How it was run: (§1)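 Cells, 1,000 per well, were allowed to settle for 16 h at 37 C before compound addition. Five concentrations were tested for 48 h, and viability was read by ATPlite luminescence after 15 min at room temperature.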

CAOV3 = conditions: Gynecologic cancer cell panel viability, ATPlite luminescence, 48 h; series mostly up to 57.5 µM
How it was run: as §1

CASKI = conditions: Gynecologic cancer cell panel viability, ATPlite luminescence, 48 h; series mostly up to 57.5 µM
How it was run: as §1

Es-2 = conditions: Gynecologic cancer cell panel viability, ATPlite luminescence, 48 h; series mostly up to 57.5 µM
How it was run: as §1

HeLa = conditions: Gynecologic cancer cell panel viability, ATPlite luminescence, 48 h; series mostly up to 57.5 µM
How it was run: as §1

Hek293T = conditions: Gynecologic cancer cell panel viability, ATPlite luminescence, 48 h, control line for the selectivity index; series mostly up to 57.5 µM
How it was run: as §1

JEG-3 = conditions: Gynecologic cancer cell panel viability, ATPlite luminescence, 48 h; series mostly up to 57.5 µM
How it was run: as §1

OV90 = conditions: Gynecologic cancer cell panel viability, ATPlite luminescence, 48 h; series mostly up to 57.5 µM
How it was run: as §1

PA-1 = conditions: Gynecologic cancer cell panel viability, ATPlite luminescence, 48 h; series mostly up to 57.5 µM
How it was run: as §1

SKOV3 = conditions: Gynecologic cancer cell panel viability, ATPlite luminescence, 48 h; series mostly up to 57.5 µM
How it was run: as §1

Tov-21-G = conditions: Gynecologic cancer cell panel viability, ATPlite luminescence, 48 h; series mostly up to 57.5 µM
How it was run: as §1

Tov112D = conditions: Gynecologic cancer cell panel viability, ATPlite luminescence, 48 h; series mostly up to 57.5 µM
How it was run: as §1
On the % scale 0 is the no-effect control and ±100 the full control effect.

COC(=O)[C@H](Cc1cccc(C(=N)N)c1)[C@@H](C)NC(=O)c1ccc(-c2cc[n+]([O-])cc2)cc1
inactive: Potency (C33A) | Potency (CAOV3) | outcome (CASKI) | Potency (Es-2) | Potency (HeLa) | Potency (Hek293T) | Potency (JEG-3) | Potency (OV90) | Potency (PA-1) | Potency (SKOV3) | Potency (Tov-21-G) | Potency (Tov112D)

COc1ccc(C2C(C(=O)O)C(C(=O)O)C2c2ccc(OC)cc2O[C@@H]2O[C@H](CO)[C@@H](O)[C@H](O)[C@H]2O)c(O[C@@H]2O[C@H](CO)[C@@H](O)[C@H](O)[C@H]2O)c1 (stereo not given in full)
inactive: Potency (C33A) | Potency (CAOV3) | outcome (CASKI) | Potency (Es-2) | Potency (HeLa) | Potency (Hek293T) | Potency (JEG-3) | Potency (OV90) | Potency (PA-1) | Potency (SKOV3) | Potency (Tov-21-G) | Potency (Tov112D)

CC1CC2(O)OC(=O)C3=C2C(CCC3)[C@@]12C[C@@H](c1ccoc1)OC2=O (stereo not given in full)
inactive: Potency (C33A) | Potency (CAOV3) | outcome (CASKI) | Potency (Es-2) | Potency (HeLa) | Potency (Hek293T) | Potency (JEG-3) | Potency (OV90) | Potency (PA-1) | Potency (SKOV3) | Potency (Tov-21-G) | Potency (Tov112D)

CC(C)[C@@](O)(c1ccc2cc(OC(F)F)c(OC(F)F)cc2c1)c1cn[nH]n1
inactive: Potency (C33A) | Potency (CAOV3) | outcome (CASKI) | Potency (Es-2) | Potency (HeLa) | Potency (Hek293T) | Potency (JEG-3) | Potency (OV90) | Potency (PA-1) | Potency (SKOV3) | Potency (Tov-21-G) | Potency (Tov112D)

COC(=O)C1=COC(OC2OC(CO)C(O)C(O)C2O)C2C(C)C(OC(C)=O)C(OC(=O)c3ccccc3)C12 (stereo not given)
inactive: Potency (C33A) | Potency (CAOV3) | outcome (CASKI) | Potency (Es-2) | Potency (HeLa) | Potency (Hek293T) | Potency (JEG-3) | Potency (OV90) | Potency (PA-1) | Potency (SKOV3) | Potency (Tov-21-G) | Potency (Tov112D)

C=C1CC23CC(=O)C4C(CO)(CO)CCCC4(C)C2CCC1C3 (stereo not given)
inactive: Potency (C33A) | Potency (CAOV3) | outcome (CASKI) | Potency (Es-2) | Potency (HeLa) | Potency (Hek293T) | Potency (JEG-3) | Potency (OV90) | Potency (PA-1) | Potency (SKOV3) | Potency (Tov-21-G) | Potency (Tov112D)

C=C(C(=O)O)[C@@H]1CC[C@@]2(C)CCC[C@@](C)(O)[C@@H]2C1
inactive: Potency (C33A) | Potency (CAOV3) | outcome (CASKI) | Potency (Es-2) | Potency (HeLa) | Potency (Hek293T) | Potency (JEG-3) | Potency (OV90) | Potency (PA-1) | Potency (SKOV3) | Potency (Tov-21-G) | Potency (Tov112D)

COC(=O)C1=CO[C@@H](O[C@@H]2O[C@H](CO)[C@@H](O)[C@H](O)[C@H]2O)[C@@H]2[C@@H](CO)[C@@H](O)C(O)[C@H]12 (stereo not given in full)
inactive: Potency (C33A) | Potency (CAOV3) | outcome (CASKI) | Potency (Es-2) | Potency (HeLa) | Potency (Hek293T) | Potency (JEG-3) | Potency (OV90) | Potency (PA-1) | Potency (SKOV3) | Potency (Tov-21-G) | Potency (Tov112D)

CC(=O)OCC1OC(O[C@H]2CC[C@@]3(C)C(CC[C@]4(C)C3CC=C3[C@@H]5CC(C)(C)CC[C@]5(C(=O)O)CC[C@]34C)[C@]2(C)CO)C(O)C(O)C1OC1OC(C)C(O)C(OC2OCC(O)C(O)C2O)C1O (stereo not given in full)
inactive: activity change, negative = cytotoxicity (C33A) -0.849% [at 11.6 µM] | activity change, negative = cytotoxicity (CAOV3) 3.79% [at 11.6 µM] | activity change, negative = cytotoxicity (CASKI) 14.3% [at 11.6 µM] | activity change, negative = cytotoxicity (Es-2) 2.8% [at 11.6 µM] | activity change, negative = cytotoxicity (HeLa) 8.24% [at 11.6 µM] | activity change, negative = cytotoxicity (Hek293T) 6.88% [at 11.6 µM] | activity change, negative = cytotoxicity (JEG-3) 4.64% [at 11.6 µM] | activity change, negative = cytotoxicity (OV90) -3.49% [at 11.6 µM] | activity change, negative = cytotoxicity (PA-1) -3.48% [at 11.6 µM] | activity change, negative = cytotoxicity (SKOV3) 19.9% [at 11.6 µM] | activity change, negative = cytotoxicity (Tov-21-G) 6.07% [at 11.6 µM] | activity change, negative = cytotoxicity (Tov112D) 0% [at 11.6 µM]

CC(C)(O)/C=C/C(=O)[C@](C)(O)[C@H]1[C@H](O)C[C@@]2(C)[C@@H]3CC=C4[C@@H](C=C(O[C@@H]5O[C@H](CO)[C@@H](O)[C@H](O)[C@H]5O)C(=O)C4(C)C)[C@]3(C)C(=O)C[C@]12C
inactive: Potency (C33A) | Potency (CAOV3) | outcome (CASKI) | Potency (Es-2) | Potency (HeLa) | Potency (Hek293T) | Potency (JEG-3) | Potency (OV90) | Potency (PA-1) | Potency (SKOV3) | Potency (Tov-21-G) | Potency (Tov112D)
